# Source: PubChem BioAssay AID504339 (National Center for Advancing Translational Sciences (NCATS), 2011)
# The whole screen tested about 390,000 compounds, of which about 17,000 (4.4%) were called active. Entries that show only a call come without a potency. Another 8% or so got no clear call; they are omitted. The call rests on the fitted dose curve; in most records, active means well fitted inhibition curve with a large enough effect; inconclusive means small, poorly fitted or top-dose-only effect; inactive means no such curve, though single readings can be large or run the other way. For the sample, actives were picked, then their nearest neighbours and some compounds at random.
# Target: Lysine-specific demethylase 4A (Homo sapiens) (UniProt O75164)
# Experiment: qHTS Assay for Inhibitors of JMJD2A-Tudor Domain; further: nearly all actives have a fitted effect of over 50% in size
# Details: AlphaScreen JMJD2A-Tudor / H3K4me3 peptide binding; series mostly up to 114 µM
# Potency means the concentration at half of the fitted maximal effect.
# Sequence of Lysine-specific demethylase 4A (Homo sapiens) (O75164 whole entry, looked up, the tested form may be a part): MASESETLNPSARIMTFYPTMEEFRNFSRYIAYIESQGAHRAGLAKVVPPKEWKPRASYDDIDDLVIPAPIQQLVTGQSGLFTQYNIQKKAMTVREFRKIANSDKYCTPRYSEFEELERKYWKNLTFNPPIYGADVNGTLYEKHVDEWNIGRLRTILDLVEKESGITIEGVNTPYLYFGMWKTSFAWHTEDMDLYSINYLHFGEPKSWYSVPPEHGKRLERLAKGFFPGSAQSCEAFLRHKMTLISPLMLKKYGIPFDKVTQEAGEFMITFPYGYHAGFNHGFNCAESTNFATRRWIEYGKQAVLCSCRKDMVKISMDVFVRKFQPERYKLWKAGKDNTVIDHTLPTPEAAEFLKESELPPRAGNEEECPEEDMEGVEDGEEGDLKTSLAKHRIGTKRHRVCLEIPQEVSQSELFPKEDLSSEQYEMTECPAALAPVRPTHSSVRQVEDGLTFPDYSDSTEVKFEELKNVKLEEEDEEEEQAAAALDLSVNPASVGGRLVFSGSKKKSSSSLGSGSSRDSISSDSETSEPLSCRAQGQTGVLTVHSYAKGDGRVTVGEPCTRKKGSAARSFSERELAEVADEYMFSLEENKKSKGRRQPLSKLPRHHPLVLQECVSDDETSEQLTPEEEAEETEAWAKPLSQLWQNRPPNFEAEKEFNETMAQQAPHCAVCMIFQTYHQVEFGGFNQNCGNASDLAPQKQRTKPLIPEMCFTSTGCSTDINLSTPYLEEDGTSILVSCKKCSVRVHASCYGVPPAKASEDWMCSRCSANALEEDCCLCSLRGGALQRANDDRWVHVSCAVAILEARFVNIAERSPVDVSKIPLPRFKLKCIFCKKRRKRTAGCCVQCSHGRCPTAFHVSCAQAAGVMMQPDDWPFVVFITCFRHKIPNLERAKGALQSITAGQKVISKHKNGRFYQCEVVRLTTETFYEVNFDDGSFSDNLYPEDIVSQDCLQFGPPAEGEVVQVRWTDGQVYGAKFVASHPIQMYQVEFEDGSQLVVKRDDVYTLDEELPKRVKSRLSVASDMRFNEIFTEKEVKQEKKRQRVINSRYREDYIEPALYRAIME
row,Structure (SMILES),Potency
1,CCOc1cc(C=NNC(=O)CCCC(=O)NN=Cc2ccc(O)c(OCC)c2)ccc1O,inactive
2,Cc1ccc(-n2ccc(=O)c(C(=O)O)n2)cc1,inactive
3,COc1ccc(N2CCN(Cc3nc4c(c(=O)[nH]c(=O)n4C)n3Cc3ccc(Cl)cc3)CC2)cc1,inactive
4,C/C=C(\C)C(=O)N1CC2(CC(c3cccc(NC(=O)CCCCC)c3)=NO2)C[C@@H]1C(N)=O (stereo partly drawn),inactive
5,CSc1ccccc1NC(=O)CCS(=O)(=O)c1nc(-c2cccs2)cc(C(F)(F)F)n1,22.4 µM (active)
6,Cc1ccc(C(=O)NCCc2nnc(SCC(=O)Nc3cccc(C(=O)O)c3)n2C)cc1,inactive
7,O/N=C1\CC2(Cc3nonc31)OCCO2,inactive
8,Cc1ccc(NC(=O)c2oc3ccc(S(=O)(=O)N4CCCCC4)cc3c2C)cc1Cl,inactive
9,CCc1c(C)[nH]c(=S)c(C#N)c1C,3.98 µM (active)
10,COc1ccc(-c2cc(C(=O)N3CCN(Cc4ccc5c(c4)OCO5)CC3)on2)cc1OC,20 µM (active)
11,C/C=C/c1ccc(OCCCCN2CCC(C)CC2)c(OC)c1,3.16 µM (active)
12,COc1cc(Br)c(-c2sc(Nc3ccccc3)n[n+]2-c2ccccc2)cc1OC,inactive
13,COc1ccccc1-n1c(-c2cc(-c3ccco3)[nH]n2)n[nH]c1=S,15.8 µM (active)
14,Cc1ccc(CSCC2Nc3ccc(C(=O)N4CCN(c5ccc(F)cc5)CC4)cc3NC2=O)cc1 (stereo not drawn),22.4 µM (active)
15,COc1ccc([C@H]2CC(=O)C=C(c3ccc(C)cc3)C2)cc1,inactive
16,CN1CCOc2cc(S(=O)(=O)N3CCN(S(=O)(=O)c4c(F)cccc4F)CC3)cnc21,inactive
17,Cc1ccc(NCc2n[nH]c(=S)n2-c2ccccc2)cc1Cl,inactive
18,Cc1ccc(CSc2nc3cccnc3n2Cc2ccc(C(=O)NC3CC3)cc2)cc1,inactive
19,CCOC(=O)c1ccc(NC(=O)CCS(=O)(=O)c2ccc(C)cc2)cc1,inactive
20,Cc1ccc(NC(=O)CN2C(=O)CC(C)Sc3ccccc32)c(C)c1 (stereo not drawn),inactive
21,COc1ccc(C2Nc3cccc(OC)c3C(=O)N2Cc2ccccc2)cc1COc1ccc(NC(C)=O)cc1 (stereo not drawn),56.2 µM (active)

row,Structure (SMILES),Potency
1,CC(C)c1ccc(Cn2c(COc3ccccc3)nc3ccccc32)cc1,inactive
2,CCOC(=O)c1[nH]c(C)c(CCC(=O)NCc2ccccc2C)c1C,inactive
3,O=C(CN1CCN(c2ccc(O)cc2)CC1)Nc1ccc(-c2ccccc2)cc1,50.1 µM (active)
4,CCOC(=O)C1CCN(c2csc3ccc(C)cc3c2=O)CC1,17.8 µM (active)
5,COc1ccc(CC(=O)N[C@@H](CCSC)c2nc3ccccc3[nH]2)cc1,inactive
6,CCCc1nn2c(=O)cc(COC(=O)c3ccc(NC(=O)C(C)Oc4ccccc4)cc3)nc2s1 (stereo not drawn),inactive
7,COc1cccc(CNS(=O)(=O)c2ccc3c(c2)CC(C)N3C(=O)C2CCC2)c1 (stereo not drawn),inactive
8,Nc1cc(N)nc(SCc2ccc(Cl)cc2)n1,inactive
9,COc1ccc(CNC(=O)c2cc3cccc(OC)c3oc2=O)cc1,inactive
10,COc1cccc(NC(=O)C(=O)NCC(c2ccc3c(c2)OCO3)N2CCN(C)CC2)c1 (stereo not drawn),inactive
11,Cc1cccc(C(=O)N2c3nc(-c4ccco4)nn3C3(CCCCC3)[C@@H]3CCCC[C@@H]32)c1,inactive
12,CCCCN=C1N/C(=C\c2ccco2)C(=O)N1c1ccccc1,inactive
13,COC(=O)C1=C(C)N(c2ccc(C)cc2)/C(=C/c2ccc(O)cc2)C1=O,inactive
14,CCC(=O)N1CCc2cc(CNC(=O)Nc3ccccc3Cl)ccc21,inactive
15,Cc1ccc(S(=O)(=O)NCC(=O)N2CCN(c3ccccn3)CC2)cc1,inactive
16,COc1ccc(NC(=O)c2sc3nc(-c4cc5cccc(OC)c5oc4=O)[nH]c(=O)c3c2C)cc1,inactive
17,N#Cc1nc(COc2ccc(-c3ccccc3)cc2)oc1NCc1cccnc1,44.7 µM (active)
18,Cn1c(=O)sc2cc(NS(=O)(=O)c3ccc(C(C)(C)C)cc3)ccc21,inactive
19,CC1CN(C(=O)N2CCC(C(=O)NCc3cccs3)CC2)c2ccccc2O1 (stereo not drawn),inactive
20,COc1cc2nc(SCc3ccc(F)cc3)n3nc(CCn4c(C)nc5ccccc54)nc3c2cc1OC,inactive
21,O=S(=O)(c1ccc(Cl)cc1)c1nnn2c1nc(NC1CCCC1)c1sccc12,inactive

row,Structure (SMILES),Potency
1,CCOc1ccc2nc(/N=C/c3nc(-c4ccccc4)oc3O)sc2c1,inactive
2,Cc1cccc(C(=O)N2CCc3c([nH]c4ccccc34)C2CC(C)C)n1 (stereo not drawn),inactive
3,Cc1cccc(OCCCC(=O)Nc2sc3c(c2C(N)=O)CCC(C)C3)c1 (stereo not drawn),inactive
4,CC(CN1CCC(n2nccc2NC(=O)C2CCCC2)CC1)c1ccccc1 (stereo not drawn),inactive
5,CCCCCn1c(CCNC(=O)c2ccc(F)cc2)nc2ccccc21,inactive
6,COc1ccc(N(C)C(=O)C2CCN(S(=O)(=O)c3cc(Br)cc4c3N(C(C)=O)CC4)CC2)cc1,inactive
7,Cc1cc(-c2n[nH]c(=S)n2/N=C/c2ccco2)n[nH]1,3.98 µM (active)
8,NC(=O)[C@H]1CC2(CC(c3cccc(NC(=O)[C@H]4CCC(=O)N4)c3)=NO2)CN1C(=O)c1ccccc1C(=O)c1ccccc1 (stereo partly drawn),89.1 µM (active)
9,O=C(OCC#CCSc1nnc(-c2ccco2)o1)c1ccc(F)cc1,inactive
10,Cc1cccc(N2CCN(C(=O)c3cnc(N4CCCC4)nc3C)CC2)c1C,inactive
11,COc1ccc(-c2cc(-c3nc(-c4cc(OC)c(OC)c(OC)c4)no3)[nH]n2)c(OC)c1,inactive
12,COc1ccc(OCC(=O)OCCN(C)C)cc1,inactive
13,Cc1cccc(OCCSc2nc3ccc(NC(=O)COc4ccccc4C)cc3s2)c1,inactive
14,COc1ccccc1NC(=O)Nc1nnc(Cc2ccc(F)cc2)s1,inactive
15,O=[N+]([O-])c1ccc(N/N=C2/CCCCC2c2ccccn2)c([N+](=O)[O-])c1 (stereo not drawn),31.6 µM (active)
16,Fc1ccc(/C=N/n2c(COc3ccccc3)n[nH]c2=S)cc1,56.2 µM (active)
17,COc1ccc(-n2nc(C(=O)NCCc3ccc(Cl)cc3)c3c4ccccc4n(C)c3c2=O)cc1Cl,inactive
18,Cc1nn(-c2ccc(N3CCCCC3)nn2)c(C)c1CCC(=O)NCc1ccccc1F,inactive
19,c1cnc(N2CCN(c3ccc4ccccc4n3)CC2)nc1,inactive
20,COc1ccc(CCNc2ncnc3onc(-c4ccc(Cl)cc4)c23)c(OC)c1,inactive
21,CCOC(=O)c1cnc2c(C)cc(Cl)cc2c1NCCc1ccc(OC)c(OC)c1,inactive
